# The supplement of paper PMC11628255, “Interference of metal ions on the bioluminescent signal of firefly, Renilla, and NanoLuc luciferases in high-throughput screening assays” (Frontiers in Chemistry, 2024)
# ± gives the standard deviation of the averaged measurements.
# Tested on: Renilla luciferase (RLuc)
# Test: residual bioluminescent signal relative to negative control without GSH; higher = less interference (more residual luciferase signal)
# Settings: screening conditions buffer
# Method: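 Selected metal salts at 3-4 concentrations tested on purified FLuc, NLuc or RLuc in screening buffer with 0, 0.2 or 2 mM glutathione added; 10 min enzyme pre-incubation at RT, luminescence 10 min after substrate. Signal normalised to negative control without GSH (% N_VALUE); triplicate wells.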
# [1] = metal salt concentration 1 mM, glutathione 0 mM
# [2] = metal salt concentration 1 mM, glutathione 0.2 mM
# [3] = metal salt concentration 1 mM, glutathione 2 mM
SMILES,"residual bioluminescent signal (metal salt concentration 0.005 mM, glutathione 0 mM) [%]","residual bioluminescent signal (metal salt concentration 0.005 mM, glutathione 0.2 mM) [%]","residual bioluminescent signal (metal salt concentration 0.005 mM, glutathione 2 mM) [%]","residual bioluminescent signal (metal salt concentration 0.536 mM, glutathione 0 mM) [%]","residual bioluminescent signal (metal salt concentration 0.536 mM, glutathione 0.2 mM) [%]","residual bioluminescent signal (metal salt concentration 0.536 mM, glutathione 2 mM) [%]",residual bioluminescent signal [1] [%],residual bioluminescent signal [2] [%],residual bioluminescent signal [3] [%],"residual bioluminescent signal (metal salt concentration 5 mM, glutathione 0 mM) [%]","residual bioluminescent signal (metal salt concentration 5 mM, glutathione 0.2 mM) [%]","residual bioluminescent signal (metal salt concentration 5 mM, glutathione 2 mM) [%]","residual bioluminescent signal (metal salt concentration 0.02 mM, glutathione 0 mM) [%]","residual bioluminescent signal (metal salt concentration 0.02 mM, glutathione 0.2 mM) [%]","residual bioluminescent signal (metal salt concentration 0.02 mM, glutathione 2 mM) [%]","residual bioluminescent signal (metal salt concentration 0.118 mM, glutathione 0 mM) [%]","residual bioluminescent signal (metal salt concentration 0.118 mM, glutathione 0.2 mM) [%]","residual bioluminescent signal (metal salt concentration 0.118 mM, glutathione 2 mM) [%]","residual bioluminescent signal (metal salt concentration 0.5 mM, glutathione 0 mM) [%]","residual bioluminescent signal (metal salt concentration 0.5 mM, glutathione 0.2 mM) [%]","residual bioluminescent signal (metal salt concentration 0.5 mM, glutathione 2 mM) [%]"
[Cl][Fe]([Cl])[Cl] [iron(III) chloride],115 ± 9.3,116 ± 14,161 ± 26,36.6 ± 8,53 ± 4.8,101 ± 13,33.4 ± 2,39.3 ± 5.5,48.9 ± 13,2.29 ± 1.6,0.915 ± 0.4,2.06 ± 1.4,,,,,,,,,
[Cl][Fe][Cl] [iron(II) chloride],,,,,,,12.3 ± 4.2,18.7 ± 10,32 ± 11,,,,86.2 ± 14,91.9 ± 18,122 ± 5.5,47.6 ± 13,56.5 ± 11,75.7 ± 7.6,16.5 ± 3.1,22.9 ± 4.2,31.1 ± 5.1
